Experimental data taken from PubChem BioAssay (NCI).
Values joined by “and” are separate entries in the source; they are usually repeats but may differ in a detail not shown here. Equal values may be shown once. About 83,000 compounds went through this panel and 20% of them were active in at least one assay; those are over-represented in the sample as a whole.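 Cell lines were cultured in 96-well plates, exposed to a single compound concentration, and assessed for percent growth 48 hours later.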 A number with no mark means an inactive call. Active and inactive are the calls of the source. Rule for the calls: active = growth percent below 10; inactive = the rest.

The molecules below were run on MDA-MB-468 breast (assay: NCI-60 one-dose screen, 48 h (100 = growth as untreated, 0 = no growth, -100 = all killed)). Details: 10 µM unless noted.

Structure (SMILES) | growth
COc1cc(/C=C/c2ccnc3ccccc23)cc(OC)c1OC | -8% (active)
O=C(O)CCCN1C(=O)NC2(C1=O)c1ccccc1-c1ccccc12 | 98.2%
CC1(c2ccc3ccccc3c2)CCC(=O)O1 (centres undefined) | 100%
O=C(OC[C@@H]1CO1)c1cccc2c(=O)c3ccccc3[nH]c12 | -52% (active)
N#Cc1c(N)sc(=S)c2c1CCCC2 | 110%
CCCCOC(=O)C1OC(Oc2ccc3c(C)cc(=O)oc3c2)[C@@H](OC(C)=O)C(OC(C)=O)C1OC(C)=O (some centres undefined) | 101%
Cn1c(SSc2ccc(-c3cccnc3)n2C)ccc1-c1cccnc1 | 72.3% and 93.8%
COc1ccc(NC(=O)/C=C/c2ccc(Cl)c(Cl)c2)cn1 | 69.5%
COc1ccccc1-n1cc(C#N)c(N)c1C(=O)c1ccc(Br)cc1 | 31.3%
Oc1c(CN2CCC(N3CCCCC3)CC2)cc(Cc2cc(CN3CCC(N4CCCCC4)CC3)c(O)c3ncccc23)c2cccnc12 | -39.2% (active)
CCOC(=O)c1ccc2c(c1)ncn2-c1ccc(NC(=O)Nc2cccc(C)c2)cc1 | 116%
COc1ccc(S(=O)(=O)Nc2cc(Sc3cccc4cccnc34)c(O)c3ccccc23)cc1 | -39.6% (active)
CCCCCCC/C=C/[C@H]1O[C@]23C(=O)C[C@@]4(C[C@@H](OC5OC(CO)C(O)C(O)C5O)C[C@@H]4[C@H]2C=C1C)OC3=O (some centres undefined) | 25.7%
Cc1c(CC(=S)N2CCOCC2)nnn1-c1cccc(C(F)(F)F)c1 | 117%
